Reference: PubChem BioAssay (EPA / NIEHS)
Inconclusive results are not listed. The source holds several records for some structures; these can differ, active in one and inactive in another. Calls of active or inactive are those of the source. The calls were made as follows, unless noted: active = hit-call score of the fitted dose curve at least 0.9, where 1 is the maximum; inactive = score below 0.9.

Tests used:
[1] = CCTE_Mundy_HCI_Cortical_Synap_Neur_Matur_NeuriteSpotCountPerNeuriteLength: CCTE's Synaptogenesis and Neurite Maturation Assay in rat cortical cells for Neurite Spot Count per Neurite Length, Mundy Lab (AID 2284210)
Summary of the method: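 Neurite-associated synapse density (synaptophysin puncta per unit neurite length) is measured by fluorescence high-content imaging in rat cortical cultures treated from DIV 7 and fixed at DIV 12, with DMSO as negative control.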

[2] = CCTE_Mundy_HCI_Cortical_Synap_Neur_Matur_BPCount: CCTE's Synaptogenesis and Neurite Maturation Assay in rat cortical cells for Branch Point Count, Mundy Lab (AID 2284211)
Summary of the method: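 HCI read-out of branch points from MAP2/synaptophysin/Hoechst immunofluorescence; rat cortical cultures, AraC DIV 5, dosing DIV 7, fixed DIV 12; fit in positive direction vs DMSO baseline.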

[3] = CCTE_Mundy_HCI_Cortical_NOG_NeuriteCount: CCTE's Neurite Outgrowth Assay in rat cortical cells for Neurite Count, Mundy Lab (AID 2284212);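 also: cells fixed about two days after chemical exposure began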
Summary of the method: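 Rat cortical primary cells; compound added 2 h post-plating, 1/10 dilution of working solution. Anti-betaIII-tubulin/AF488 ICC; ArrayScan neurite count vs DMSO.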

[4] = CCTE_Mundy_HCI_Cortical_NOG_NeuriteLength: CCTE's Neurite Outgrowth Assay in rat cortical cells for Neurite Length, Mundy Lab (AID 2284213);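 as to AC50: neurites imaged about 48 to 50 h after chemical exposure began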
Summary of the method: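 First, rat primary cortical cells were plated and, 2 h later, given test chemical as a 1/10 dilution. Finally, βIII-tubulin immunostaining enabled automated imaging of neurite length.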

[5] = CCTE_Mundy_HCI_Cortical_Synap_Neur_Matur_NeuriteLength: CCTE's Synaptogenesis and Neurite Maturation Assay in rat cortical cells for Neurite Length, Mundy Lab (AID 2284214)
Summary of the method: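 Cultures of rat primary cortical cells received chemical at DIV 7 and were fixed at DIV 12, after glial arrest with AraC at DIV 5. Neurite length was measured by automated imaging of MAP2 immunofluorescence.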

[6] = CCTE_Mundy_HCI_Cortical_Synap_Neur_Matur_NeuriteSpotCountPerNeuron: CCTE's Synaptogenesis and Neurite Maturation Assay in rat cortical cells for Neurite Spot Count per Neuron Count, Mundy Lab (AID 2284215)
Summary of the method: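 High-content imaging counts synaptophysin puncta along MAP2-labelled neurites per neuron after chemical exposure of rat cortical cells from DIV 7 to termination at DIV 12 (AraC added DIV 5). Loss of signal relative to DMSO.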

[7] = CCTE_Mundy_HCI_Cortical_Synap_Neur_Matur_SynapseCount: CCTE's Synaptogenesis and Neurite Maturation Assay in rat cortical cells for Synapse Count, Mundy Lab (AID 2284218)
Summary of the method: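 Cells were plated, allowed 2 hr to attach, treated with AraC at DIV 5, then exposed to chemicals from DIV 7 until DIV 12. After fixation and MAP2/synaptophysin immunolabelling, synapses per neuron were quantified by automated imaging against DMSO.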

[8] = CCTE_Mundy_HCI_Cortical_Synap_Neur_Matur_NeuriteCount: CCTE's Synaptogenesis and Neurite Maturation Assay in rat cortical cells for Neurite Count, Mundy Lab (AID 2284222)
Summary of the method: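 In this multiplexed morphology readout, rat primary cortical neurons are fixed at DIV 12 following dosing at DIV 7 and stained for MAP2, synaptophysin and nuclei. High-content image analysis yields neurite count.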

[9] = CCTE_Mundy_HCI_Cortical_Synap_Neur_Matur_CellBodySpotCount: CCTE's Synaptogenesis and Neurite Maturation Assay in rat cortical cells for Cell Body Spot Count, Mundy Lab (AID 2284223)
Summary of the method: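 High-content imaging counts synaptophysin puncta on neuronal cell bodies per neuron after MAP2/synaptophysin immunostaining. Rat primary cortical cells, glia arrested with AraC at DIV 5, were exposed DIV 7–12; signal decrease measured against DMSO.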

[10] = CCTE_Mundy_HCI_hNP1_Pro_ResponderAvgInten: CCTE's Proliferation Assay in human neuroprogenitor cells, Mundy Lab (AID 2284224; active = hit-call score of the fitted dose curve at least 0.9, where 1 is the maximum;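 also: human neural progenitor cells hNP1 derived from WA09 embryonic stem cells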)
Summary of the method: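 Human neuroprogenitors (hNP1, WA09 lineage) receive test chemical after 40 to 44 hours of attachment. A four-hour BrdU pulse begins twenty hours later, followed by fixation and high content imaging; signal is referenced to DMSO controls.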

[11] = TAMU_PeakParms_SingleDonor1434_Chronotropy: Texas A&M University (TAMU) 1.5-hr Human Induced Pluripotent Stem Cell (iPSC)-derived Cardiomyocytes Calcium (Ca+2) Flux Assay for Cardiotoxicity: Chronotropy (changes in peak frequency) (AID 2284217); conditions: actives raise or lower the signal
Summary of the method: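 Using fluorescent Ca2+ flux, average beats per second are measured in human iPSC-derived cardiomyocytes treated 90 min (0.5% DMSO vehicle, 0.2–100 uM). Non-beating data points are removed; activity is modeled in both directions relative to DMSO controls.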

[12] = IUF_NPC1_viability_72hr: Viability Assessment at 72 hours in the Leibniz Research Institute for Environmental Medicine (IUF) Neural Progenitor Cell Proliferation Assay (NPC1) (AID 2284209)
Summary of the method: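 Spheres of primary human neural progenitors were plated singly in proliferation medium and treated for 72 h. Mitochondrial reduction of resazurin was then measured by fluorescence and analysed against DMSO controls.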

[13] = BSK_BT_PBMCCytotoxicity: PBMC Cytotoxicity Assessment in the BioMAP Diversity Plus: BT Assay (AID 2284225); conditions: primary human B cells with PBMC;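 also: PBMC viability measured by Alamar Blue dye reduction fluorescence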
Summary of the method: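 Viability by Alamar Blue reduction (6 h, ex/em 546/580 nm) after 90 h culture of SEB/TSST-1-activated PBMC (20 ng/mL each) given compound 1 h before activation. DMSO served as baseline for curve fitting.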

[14] = read-out: Secreted IgG (sIgG), gene 3500; assay: BSK_BT_sIgG: BioMAP Diversity Plus: BT Assay for Secreted IgG (sIgG) Biomarker Activity (AID 2284226); conditions: primary human B cells with PBMC
Summary of the method: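 Cells (B cells with peripheral blood mononuclear cells) are dosed, cultured 24 h, then supernatant IgG is measured by ELISA. DMSO serves as negative control; curves are fitted for signal increase.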

[15] = BSK_BT_Bcell_Proliferation: Viability Assessment in the BioMAP Diversity Plus: BT Assay for B cell Proliferation (AID 2284227); conditions: primary human B cells with PBMC
Summary of the method: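 Using a human primary B cell–PBMC co-culture, the assay measures total protein by sulforhodamine B absorbance as a gauge of proliferation after 72 h. Analysis followed the positive fitting direction with DMSO as baseline.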

[16] = read-out: Interleukin 6 (IL6), IL6 (gene 3569); assay: BSK_BT_xIL6: BioMAP Diversity Plus: BT Assay for Interleukin 6 (IL6) Biomarker Activity (AID 2284228); conditions: primary human B cells with PBMC
Summary of the method: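 Secreted IL-6 in the primary human B cell plus PBMC system, measured by Luminex at 24 h post-chemical, DMSO as baseline. Alamar Blue viability: 75,000 cells/well, chemical 1 h before SEB/TSST-1 (20 ng/mL each), 90 h, then 6 h dye.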

[17] = read-out: Tumor necrosis factor (Homo sapiens) (UniProt P01375); assay: BSK_BT_xTNFa: BioMAP Diversity Plus: BT Assay for Tumor necrosis factor alpha (TNF-alpha) Biomarker Activity (AID 2284230); conditions: primary human B cells with PBMC
Summary of the method: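 Endpoint derived in the positive direction versus DMSO vehicle. Cells: B cells together with PBMC, exposed 24 h before TNF-alpha in the medium was read on the Luminex xMAP platform.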

Measured: AC50

Sequence of Tumor necrosis factor (Homo sapiens) (P01375 whole entry, looked up): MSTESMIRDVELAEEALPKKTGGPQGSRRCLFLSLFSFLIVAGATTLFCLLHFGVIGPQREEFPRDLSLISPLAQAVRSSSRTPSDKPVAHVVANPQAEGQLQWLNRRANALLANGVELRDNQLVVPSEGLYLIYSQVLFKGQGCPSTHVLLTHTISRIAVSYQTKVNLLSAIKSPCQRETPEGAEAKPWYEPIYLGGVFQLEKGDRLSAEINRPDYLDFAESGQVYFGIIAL

COc1ccc(O)c(C(C)(C)C)c1
not listed: [11] | [12] | [13] | [14] | [15] | [16] | [17]
inactive: all other assays above

c1cc2ccc3cccc4ccc(c1)c2c34
active: [11] 50000 nM

O=S(=O)(O)C(F)(F)C(F)(F)C(F)(F)C(F)(F)C(F)(F)C(F)(F)F
not listed: [11]
inactive: all other assays above

Sc1ccccc1
inactive: [13] | [14] | [15] | [16] | [17]

Oc1c(Cl)c(Cl)c(Cl)c(Cl)c1Cl
active: [14] 27000 nM
inactive: [13] | [15] | [16] | [17]

O=S(=O)(O)C(F)(F)C(F)(F)C(F)(F)C(F)(F)F
not listed: [10] | [11]
inactive: all other assays above

O=C(O)C(F)(F)C(F)(F)C(F)(F)C(F)(F)C(F)(F)C(F)(F)C(F)(F)C(F)(F)F
inactive: [13] | [14] | [15] | [16] | [17]
active: [15] 30000 nM | [17] 49800 nM

CO/C=C(/C(=O)OC)c1ccccc1COc1cccc(C(F)(F)F)n1
active: [12] 25300 nM | [1] 1090 nM | [2] 1160 nM | [3] 1550 nM | [4] 1430 nM | [5] 731 nM | [6] 688 nM | [7] 871 nM | [8] 1460 nM | [9] 1160 nM | [10] 86900 nM
